PubChem BioAssay (NCI)
Compounds without any hit were thinned out: in the full panel of roughly 83,000, 20% have a hit.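 Results are percent growth after 48 hours of single-concentration exposure. 100 means growth as in untreated cells, lower positive values show inhibition; negative values down to -100 show cell death.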 Unmarked numbers belong to inactive results. Active and inactive are the calls of the source. How the source made its calls: active means growth percent below 10; inactive means the rest.

system: SK-OV-3 ovarian; experiment: NCI-60 one-dose screen, 48 h (100 = growth as untreated, 0 = no growth, -100 = all killed); settings: 10 µM

SMILES | growth
Cc1ccc(/C(N)=N/c2sc(-c3ccccc3)nc2-c2ccccc2)cc1 | 87.1%
Cc1cccc(NC(=O)CSc2nc3ccc(F)cc3c(=O)n2-c2ccc(Cl)cc2)c1C | 56.8%
CCCn1c(=O)c2[nH]c(-c3ccc(OCc4nc5ccc(C)cc5[nH]4)cc3)nc2n(CCC)c1=O | 4.62% (active)
O=S(=O)(Nc1ncccn1)c1ccc(-n2c(-c3ccccc3)nc(-c3ccccc3)c2-c2ccccc2)cc1 | 101%
Cc1ccc(C(=O)NNC(=O)CSc2nc3ccccc3c(=O)[nH]2)cc1 | 116%
COc1cc(OC(F)(F)F)ccc1C(=O)Nc1sc2c(c1C#N)CCC(=O)C2 | 81.2%
COc1ccc(C(=O)Nc2sc3c(c2C#N)CCC(=O)C3)cc1C(F)(F)F | -3.75% (active)
COc1ccc(-c2c(N)c(=O)n(C)c3ccccc23)cc1 | 100%
COc1ccc2c(c1)N=C(C(=O)O)/C2=C/c1sc(Nc2ccc(O)cc2)nc1O | 86.1%
CN(C)c1ccc(/C=C/c2nc3ccccc3c(=O)n2CC(=O)Nc2ccc(Cl)cc2)cc1 | 84.8%
COc1ccccc1C(=O)NNC(=O)CSc1nc2c(c(=O)[nH]1)CCCC2 | 94.1%
CN(C)c1nc(NCCNS(=O)(=O)c2ccc(C(=O)/C=C/c3ccccc3)cc2)nc(Nc2ccc(F)cc2)n1 | 97.8%
CN(CCO)c1oc(-c2ccccc2)nc1[P+](c1ccccc1)(c1ccccc1)c1ccccc1 | -13.5% (active)
CCOC(=O)C1=C(N)N(c2ccccc2)C2=C(C(=O)CC(C)(C)C2)C1c1ccccc1OC (centres undefined) | 98.2%
